Records with an inconclusive call do not appear. Calls of active or inactive are those of the source. Rule for the calls: active = hit-call score of the fitted dose curve at least 0.9, where 1 is the maximum; inconclusive = response in the unintended direction; inactive = score below 0.9.

The target of one assay is Cellular tumor antigen p53 (Homo sapiens) (UniProt P04637). Description: TOX21_p53_BLA_p2_ratio: Tox21 HCT-116 p53 Agonism Beta-lactamase Assay, Ratio, Phase 2 (AID 2283592). The procedure, abridged: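 Human colon HCT116 cells with an inducible p53 beta-lactamase reporter are exposed to test chemicals for 16 h at 37C. Reporter induction is read as the 460/530 nm emission ratio after CCF4-AM loading, normalized to DMSO.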
Sequence of Cellular tumor antigen p53 (Homo sapiens) (P04637 whole entry, looked up): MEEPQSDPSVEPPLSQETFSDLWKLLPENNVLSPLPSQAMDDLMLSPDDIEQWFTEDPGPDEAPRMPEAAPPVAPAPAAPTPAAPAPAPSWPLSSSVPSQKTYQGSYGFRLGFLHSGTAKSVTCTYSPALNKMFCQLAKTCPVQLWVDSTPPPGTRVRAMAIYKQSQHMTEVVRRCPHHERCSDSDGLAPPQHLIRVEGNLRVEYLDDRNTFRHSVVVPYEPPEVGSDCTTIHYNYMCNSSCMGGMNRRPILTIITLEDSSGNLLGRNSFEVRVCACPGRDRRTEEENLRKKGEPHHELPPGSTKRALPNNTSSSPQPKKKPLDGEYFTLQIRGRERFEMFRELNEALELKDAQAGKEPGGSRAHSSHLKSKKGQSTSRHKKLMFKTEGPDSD
For `CCCCC(CC)COC(=O)OOC(C)(C)C` (stereo not given), the result was inactive.

As to `Cc1c(Cl)c(=O)oc2cc(OP(=O)(OCCCl)OCCCl)ccc12`, the outcome was inactive.

Consider `C[C@]12CC[C@H]3[C@@H](CCC4=C(Cl)C(=O)CC[C@@]43C)[C@@H]1CC[C@@H]2O`, for which the outcome was inactive.

As to `CC1(C)[C@H](C=C(Cl)Cl)[C@@H]1C(=O)O[C@@H](C#N)c1cccc(Oc2ccccc2)c1`, the result was inactive.

Turning to `CCOC(=O)C(Cl)C(C)=O` (stereo not given), the outcome was inactive.

Turning to `Cc1nnc2n1-c1sc(CCc3ccc(CC(C)C)cc3)cc1C(c1ccccc1Cl)=NC2C` (stereo not given), the AC50 (usually the midpoint of the concentration-response curve, whichever way the signal moves) was 31 µM (active).

Regarding `Clc1ccc2ccccc2c1`, the outcome was inactive.

Regarding `S=C(SSC(=S)N1CCCCC1)N1CCCCC1`, the outcome was inactive.

On to `CN=CNc1ccc(C)cc1C`, for which the outcome was inactive.

Turning to `CC(=O)O[C@H]1C[C@H](O[C@H]2[C@@H](O)C[C@H](O[C@H]3[C@@H](O)C[C@H](O[C@H]4CC[C@@]5(C)[C@H](CC[C@@H]6[C@@H]5C[C@@H](O)[C@]5(C)[C@@H](C7=CC(=O)OC7)CC[C@]65O)C4)O[C@@H]3C)O[C@@H]2C)O[C@H](C)[C@H]1O[C@@H]1O[C@H](CO)[C@@H](O)[C@H](O)[C@H]1O`, the outcome was inactive.

Regarding `N#CSCc1ccccc1`, the AC50 is 80.2 µM (active).

Turning to `Cc1ccc2ccccc2c1`, the result was inactive.

For `Cn1cc(C2=C(c3cn(C4CCN(Cc5ccccn5)CC4)c4ccccc34)C(=O)NC2=O)c2ccccc21`, the outcome was inactive.

Consider `COc1ccc2c(c1OC)C(=O)O[C@H]2[C@@H]1c2cc3c(cc2CCN1C)OCO3`, for which the outcome was inactive.

As to `O=C(O)C(Br)CBr` (stereo not given), the outcome was inactive.

For `CC(=O)OC1CN2CCC1CC2` (stereo not given), the outcome was inactive.

On to `CCCCCCCCCCOC(=O)c1ccccc1C(=O)OCCCCCCCCCC`, for which the result was inactive.

For `ClCOCCl`, the outcome was inactive.

For `CC1N=C(N)OC1c1ccccc1` (stereo not given), the result was inactive.

In the case of `CCOP(=O)(OCC)SCCSCC` (tested in a mixture with another compound), the result was inactive.

For the compound `Nc1nc(N)nc(N)n1`, the outcome was inactive.

Turning to `CNC(C)Cc1ccccc1` (stereo not given), the outcome was inactive.

For `CCCCN(N=O)C(=N)N[N+](=O)[O-]`, the AC50 is 57 µM (active).

With `CN1C(=O)[C@@H](NC(=O)c2cc3ccccc3[nH]2)N=C(c2ccccc2)c2ccccc21`, the outcome was inactive.

With `Cc1cccc(Cc2cnc[nH]2)c1C`, the outcome was inactive.

For the compound `ClC=CCCl`, the result was inactive.

For the compound `CC[C@]1(O)CC[C@H]2[C@@H]3CCC4=CCCC[C@@H]4[C@H]3CC[C@@]21C`, the AC50 was 3.73 µM (active).

For `[CH3][Hg][Cl]`, the AC50 was 44.8 µM (active).

Turning to `CC(C)NC(C)C`, the outcome was inactive.

For the compound `C=C(Cl)CSC(=S)N(CC)CC`, the outcome was inactive.

For the compound `c1ccc2c(c1)cc1ccc3cccc4ccc2c1c34`, the AC50 is 2.05 µM (active).

For `CN(C)[C@H](Cc1ccccc1)c1ccccc1`, the outcome was inactive.

Turning to `C=C(C)CCl`, the outcome was inactive.

With `O=C(O)CCCO`, the outcome was inactive.

As for `CCCC1CCCCN1` (stereo not given), the outcome was inactive.

As for `CCCN`, the outcome was inactive.

Consider `COc1cccc2c1cc([N+](=O)[O-])c1c(C(=O)O)cc3c(c12)OCO3`, for which the AC50 was 1.75 µM (active).

In the case of `CC=CCC#N`, the result was inactive.

With `CC(C)(C)NCC(O)c1ccccc1Cl` (stereo not given), the result was inactive.

Turning to `CNc1ccc(C(=O)CC(O)CCC(C)C2OC(=O)CC(O)CC(=O)CC(O)CC(O)CC(O)CC(O)CC3(O)CC(O)C(C(=O)OC)C(CC(O[C@@H]4O[C@H](C)[C@@H](O)[C@H](N)[C@@H]4O)/C=C/C=C/C=C/C=C/C=C/C=C/C=C/C2C)O3)cc1` (stereo not given in full) (tested in a mixture with another compound), the AC50 is 37.8 µM (active).

System in a further assay: not listed separately
Briefly: TOX21_p53_BLA_p3_viability: Viability Assessment in the Tox21 HCT-116 p53 Agonism Beta-lactamase Assay, Phase 3 (AID 2283593).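 Note: cells exposed to compound for 16 h before reading.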 In a few lines:
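HCT116 cells, 4000/well, dosed 5 h after plating by pin transfer (217-fold dilution from DMSO stock) and incubated 16 h at 37C, 5% CO2. Viability read as ATP luminescence with CellTiter-Glo after 30 min at room temperature.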
As for `CCCCC(CC)COC(=O)OOC(C)(C)C` (stereo not given), the call was inactive.

As to `Cc1c(Cl)c(=O)oc2cc(OP(=O)(OCCCl)OCCCl)ccc12`, the compound was classed as inactive.

On to `C[C@]12CC[C@H]3[C@@H](CCC4=C(Cl)C(=O)CC[C@@]43C)[C@@H]1CC[C@@H]2O`, for which the call was inactive.

As for `CC1(C)[C@H](C=C(Cl)Cl)[C@@H]1C(=O)O[C@@H](C#N)c1cccc(Oc2ccccc2)c1`, the compound was called inactive.

In the case of `CCOC(=O)C(Cl)C(C)=O` (stereo not given), the compound was classed as inactive.

As to `Cc1nnc2n1-c1sc(CCc3ccc(CC(C)C)cc3)cc1C(c1ccccc1Cl)=NC2C` (stereo not given), the concentration at half-maximal activity (AC50) is 29 µM (active).

As for `Clc1ccc2ccccc2c1`, the outcome was inactive.

With `S=C(SSC(=S)N1CCCCC1)N1CCCCC1`, the result was inactive.

As for `CN=CNc1ccc(C)cc1C`, the call was inactive.

In the case of `CC(=O)O[C@H]1C[C@H](O[C@H]2[C@@H](O)C[C@H](O[C@H]3[C@@H](O)C[C@H](O[C@H]4CC[C@@]5(C)[C@H](CC[C@@H]6[C@@H]5C[C@@H](O)[C@]5(C)[C@@H](C7=CC(=O)OC7)CC[C@]65O)C4)O[C@@H]3C)O[C@@H]2C)O[C@H](C)[C@H]1O[C@@H]1O[C@H](CO)[C@@H](O)[C@H](O)[C@H]1O`, the AC50 is 0.0857 µM (active).

`N#CSCc1ccccc1`: the compound was classed as inactive.

In the case of `Cc1ccc2ccccc2c1`, the compound was called inactive.

Consider `Cn1cc(C2=C(c3cn(C4CCN(Cc5ccccn5)CC4)c4ccccc34)C(=O)NC2=O)c2ccccc21`, for which the compound was called inactive.

On to `COc1ccc2c(c1OC)C(=O)O[C@H]2[C@@H]1c2cc3c(cc2CCN1C)OCO3`, for which the result was inactive.

For the compound `O=C(O)C(Br)CBr` (stereo not given), the result was inactive.

For `CC(=O)OC1CN2CCC1CC2` (stereo not given), the result was inactive.

Turning to `CCCCCCCCCCOC(=O)c1ccccc1C(=O)OCCCCCCCCCC`, the compound was called inactive.

In the case of `ClCOCCl`, the outcome was inactive.

With `CC1N=C(N)OC1c1ccccc1` (stereo not given), the result was inactive.

`CCOP(=O)(OCC)SCCSCC` (tested in a mixture with another compound): the compound was called inactive.

With `Nc1nc(N)nc(N)n1`, the result was inactive.

Take `CNC(C)Cc1ccccc1` (stereo not given): the compound was called inactive.

As to `CCCCN(N=O)C(=N)N[N+](=O)[O-]`, the result was inactive.

For the compound `CN1C(=O)[C@@H](NC(=O)c2cc3ccccc3[nH]2)N=C(c2ccccc2)c2ccccc21`, the outcome was inactive.

As for `Cc1cccc(Cc2cnc[nH]2)c1C`, the result was inactive.

As to `ClC=CCCl`, the result was inactive.

`CC[C@]1(O)CC[C@H]2[C@@H]3CCC4=CCCC[C@@H]4[C@H]3CC[C@@]21C`: the call was inactive.

For `[CH3][Hg][Cl]`, the AC50 was 79.6 µM (active).

On to `CC(C)NC(C)C`, for which the compound was classed as inactive.

In the case of `C=C(Cl)CSC(=S)N(CC)CC`, the compound was called inactive.

As to `c1ccc2c(c1)cc1ccc3cccc4ccc2c1c34`, the result was inactive.

In the case of `CN(C)[C@H](Cc1ccccc1)c1ccccc1`, the AC50 was 37.9 µM (active).

For `C=C(C)CCl`, the compound was classed as inactive.

For the compound `O=C(O)CCCO`, the outcome was inactive.

Regarding `CCCC1CCCCN1` (stereo not given), the call was inactive.

Consider `CCCN`, for which the compound was called inactive.

Turning to `COc1cccc2c1cc([N+](=O)[O-])c1c(C(=O)O)cc3c(c12)OCO3`, the AC50 is 79.8 µM (active).

As to `CC=CCC#N`, the call was inactive.

Regarding `CC(C)(C)NCC(O)c1ccccc1Cl` (stereo not given), the call was inactive.

In the case of `CNc1ccc(C(=O)CC(O)CCC(C)C2OC(=O)CC(O)CC(=O)CC(O)CC(O)CC(O)CC(O)CC3(O)CC(O)C(C(=O)OC)C(CC(O[C@@H]4O[C@H](C)[C@@H](O)[C@H](N)[C@@H]4O)/C=C/C=C/C=C/C=C/C=C/C=C/C=C/C2C)O3)cc1` (stereo not given in full) (tested in a mixture with another compound), the compound was classed as inactive.

The values are drawn from PubChem BioAssay (EPA / NIEHS).
